PubChem BioAssay AID371 (SRMLSC, 2006)
Several values for one entry are separate records, joined by “and”; a condition that tells them apart may be missing. Equal values may be shown once. The campaign covered roughly 3,300 compounds. About 280 (8.5%) were called active. For the sample, actives were picked, then their nearest neighbours and some compounds at random. A number with no mark means an inactive call.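 The calls were made as follows: active = mean growth inhibition over the two runs of 50% or more; inactive = mean growth inhibition under 50%.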

Assay: A549 NSCLC cell proliferation inhibitors – ATP luminescence, human non-small cell lung line, primary screen (AID 371);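 also: compound exposure lasted 72 h before the ATP read; 0% = untreated cell signal and 100% = no luminescence left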
Conditions: at 10 µM, hits give high values
In the case of Fc1ccc2[nH]c3c(N4CCN(C5CCCCC5)CC4)ncnc3c2c1, the growth inhibition is reported as 86% (active).
In the case of c1ccc(-c2ccc(C(c3ccccc3)n3ccnc3)cc2)cc1 (stereo unspecified), the growth inhibition is reported as 78.7% (active).
With COc1ccc(Nc2nc(Nc3ccc(OC)cc3)nc(-n3[nH]c(=O)c(C)c3C)n2)cc1 the growth inhibition was 39.1%.
Compound Cc1cc(=O)oc2c(CN3CCC(C)CC3)c(O)c(Cl)cc12 has a growth inhibition of -0.87%.
CC(=O)Nn1cnc2c(c1=O)C1(CCCC1)Cc1ccccc1-2 showed a growth inhibition of 16.8%.
In the case of N#CC1=C(SCC(=O)c2ccccc2)NC2=C(C(=O)CCC2)C1c1ccco1 (stereo unspecified), the growth inhibition is reported as 69% (active).
With CCN(CC)C(=O)CSc1nc2ccccc2c(=O)n1CC1CCCCC1 the growth inhibition was 59.2% (active).
CC1(C)Cc2c(c(N3CCOCC3)nc3snc(Br)c23)CO1 showed a growth inhibition of 16%.
COCc1[nH]nc2c1C(c1cccc(OC)c1)C(C#N)=C(N)O2 (stereo unspecified) showed a growth inhibition of 8.14%.
Work on CC(NC(=O)Nc1ncccn1)(C(F)(F)F)C(F)(F)F yielded a growth inhibition of 0.51%.
Cc1c(Cl)c(C(F)(F)F)nn1CC(=O)N1CCSCC1 gave a growth inhibition of 8.88%.
For COC(=O)c1c(C)[nH]c(C(=O)OCc2ccc(F)cc2)c1C, the growth inhibition was 13%.
With O=c1c(-c2ccc3c(c2)OCCO3)c(C(F)(F)F)oc2cc(O)cc(O)c12 the growth inhibition was 71.1% (active).
Work on O=C(NCCCNCc1ccccc1)/C(=N\O)c1ccccc1 yielded a growth inhibition of 1.98%.
With COc1cc2c(C(=O)N3CCN(c4ccccc4)CC3)c(C)oc2cc1Br the growth inhibition was 60.9% (active).
Compound COC(=O)C(NC(=O)c1ccco1)(Nc1ccc(Br)cn1)C(F)(F)F (stereo unspecified) has a growth inhibition of 22.7%.
In the case of O=C(Nc1ccccc1C(=O)NCCCn1ccnc1)c1ccccc1, the growth inhibition is reported as -0.68%.
Compound COC(=O)c1ccc(C(=O)OC)c(NC(=O)c2cc3ccccc3o2)c1 has a growth inhibition of 5.58%.
In the case of CCN(CC)CC(=O)Nc1c(C)cccc1C, the growth inhibition is reported as -1.4% and -6.03%.
Cc1nn(CC(=O)N2CCOCC2)c(=O)c2ccccc12 gave a growth inhibition of 2.14%.
Compound O=C1CC(c2ccco2)CC(O)=C1C=NCCN1CCN(C2CC(=O)N(c3ccccc3)C2=O)CC1 (stereo unspecified) has a growth inhibition of 11.7%.
Cc1cccc(NC(=O)c2cc(N3CCOCC3)nc3ccccc23)c1 showed a growth inhibition of 2.86%.
COc1ccccc1-c1nnc2sc(COc3ccccc3)nn12 showed a growth inhibition of 22%.
CCC(=O)Oc1oc(-c2ccccc2)nc1C=Nc1ccccc1OC gave a growth inhibition of 48.5%.
Work on CCOc1ccc2nc(NC(NC(=O)CC)(C(=O)OC)C(F)(F)F)sc2c1 (stereo unspecified) yielded a growth inhibition of 20.7%.
c1ccc2c(c1)[nH]c1c(N3CCC4(CC3)OCCO4)ncnc12 gave a growth inhibition of 34%.
CCOCCSc1nc2c(c(=O)[nH]c(=O)n2C)n1CCCc1ccccc1 showed a growth inhibition of 20.2%.
Work on COc1cc2nc(-c3ccccc3)nc(N3CCCC3)c2cc1OC yielded a growth inhibition of 2.86%.
With COc1ccccc1C(=O)Nc1cc(Cl)ccc1O the growth inhibition was -0.89%.
In the case of O=c1c(O)c(-c2ccc(O)cc2O)oc2cc(O)cc(O)c12, the growth inhibition is reported as 4.21%.
In the case of O=c1c(C=NCCCn2ccnc2)c(-c2ccccc2)[nH]n1-c1nc2ccccc2s1, the growth inhibition is reported as 17%.
CCCCNC(=O)C(C#N)c1nc2ccccc2nc1N1CCN(Cc2ccc3c(c2)OCO3)CC1 (stereo unspecified) gave a growth inhibition of 11.1%.
Compound Cc1ccc(N2C(=O)c3sc4nnc(C)c(=O)n4c3C2=O)cc1 has a growth inhibition of -7.4%.
Compound COc1ccc(/C=N/n2cncn2)cc1COc1ccc(NC(C)=O)cc1 has a growth inhibition of 5.25%.
Cc1cccc(N2C(=O)CC(N3CCN(Cc4ccc(Cl)cc4)CC3)C2=O)c1 (stereo unspecified) gave a growth inhibition of -1.79%.
In the case of C/C=C(/C(=C/C)c1ccc(O)cc1)c1ccc(O)cc1, the growth inhibition is reported as 50.9% (active).
Cc1cc(C)c2c(N)c(C(=O)c3ccccc3)oc2n1 showed a growth inhibition of 19.9%.
With CN1CCc2c(C#N)c(N3CCCCC3)nc(NCc3ccccc3)c2C1 the growth inhibition was 90.4% (active).
With Cc1c(NC(=O)c2coc(=O)c(Br)c2)c(=O)n(-c2ccccc2)n1C the growth inhibition was 80.5% (active).
With O=C(C1=C(O)C(=O)N(CCN2CCOCC2)C1c1cccnc1)c1cc2ccccc2o1 (stereo unspecified) the growth inhibition was 3.18%.
With CCOC(=O)C1CCCN(c2nc3ccccc3nc2C(C#N)C(=O)OC(C)COC)C1 (stereo unspecified) the growth inhibition was 24.2%.
In the case of COc1ccc(OC)c2c(N)c(C#N)c(C(F)(F)C(F)(F)F)nc12, the growth inhibition is reported as 2.04%.
In the case of O=C1C2ON(c3ccccc3)C(c3cccnc3)C2C(=O)N1c1ccc(Cl)c(Cl)c1 (stereo unspecified), the growth inhibition is reported as 3.11%.
For NS(=O)(=O)c1ccc(C(=O)O)cc1, the growth inhibition was -6.06%.
In the case of COc1ccc(C(=O)C(CN2CCCC2)c2ccccc2)cc1 (stereo unspecified), the growth inhibition is reported as 88.2% (active).
For O=C1CC(c2ccco2)CC(O)=C1C=Nc1cc(Cl)ccc1O (stereo unspecified), the growth inhibition was 52.3% (active).
Clc1ccc2[nH]c3c(NCCN4CCOCC4)ncnc3c2c1 gave a growth inhibition of 34.3%.
CCOC(=O)c1c(CNCCN(CC)CC)n(C)c2cc(Br)c(OC)cc12 showed a growth inhibition of 33.7%.
In the case of CCC(C(=O)OCCN(CC)CC)c1ccccc1 (stereo unspecified), the growth inhibition is reported as 5.51%.
For Cc1ccc2c(=O)c(CN(C)C3CCN(C)CC3)c(C)[nH]c2c1C, the growth inhibition was 5.56%.
Work on CCC1SC(N)=NC1=O (stereo unspecified) yielded a growth inhibition of 2.26%.
Work on Cc1ccc(-c2ccccc2NC(=O)C2C3C=CC(C3)C2C(=O)O)o1 (stereo unspecified) yielded a growth inhibition of 1.09%.
With CCOC(=O)Cc1[nH]nc2c1C(c1cc(OC)ccc1OC)C(C#N)=C(N)O2 (stereo unspecified) the growth inhibition was -2.35%.
With CC1(C)Cc2c(sc3nc(SCC(=O)NCc4ccco4)n(-c4ccccc4)c(=O)c23)CS1 the growth inhibition was 22.8%.
In the case of CCCNCC(O)COc1ccccc1C(=O)CCc1ccccc1 (stereo unspecified), the growth inhibition is reported as 54.2% (active).
With COc1ccc(OC)c(NC(=O)CSC2=C(C#N)C(c3ccco3)C3=C(CCCC3=O)N2)c1 (stereo unspecified) the growth inhibition was 16.1%.
Cc1nnc(SCCC#N)n(CCC#N)c1=O gave a growth inhibition of -2.27%.
In the case of O=C1OC(Nc2ccc(Br)cc2F)c2ccccc21 (stereo unspecified), the growth inhibition is reported as 3.02%.
With CCCCOC(=O)C(C)c1c(C)[nH]c(=S)[nH]c1=O (stereo unspecified) the growth inhibition was 5.11%.
Work on COc1cc(-c2nn3c(-c4ccccn4)nnc3s2)cc(OC)c1OC yielded a growth inhibition of -8.06%.
With Cn1c(NCc2ccco2)nc2c1c(=O)n(Cc1ccc(Cl)c(Cl)c1)c(=O)n2C the growth inhibition was 70% (active).
CCOC(=O)C1=C(C)NC(=O)C1CC(=O)Nc1ccccc1 (stereo unspecified) showed a growth inhibition of -0.76%.
In the case of Cc1cc(OCC(=O)Nn2cnnc2)ccc1Br, the growth inhibition is reported as 4.24%.
With O=c1c2sc3nc(N4CCOCC4)c4c(c3c2ncn1Cc1ccco1)CCCC4 the growth inhibition was 22.7%.
For O=c1[nH]c(=O)n([C@H]2C[C@H](O)[C@@H](CO)O2)cc1F, the growth inhibition was 71% (active).
In the case of CN1CCN(CCCCOc2ccc(F)cc2)CC1, the growth inhibition is reported as 3.19%.
CC(=O)Nc1cc2c(cc1Br)OCCO2 showed a growth inhibition of -4.42%.
For CCOC(=O)c1cc2c(=O)n3cccc(C)c3nc2n(C)c1=N, the growth inhibition was 27.1%.
With CCOc1nc(-c2ccncc2)nc2ccccc12 the growth inhibition was 10.3%.
Compound COc1ccc(CC(=O)OCN2C(=O)c3ccccc3C2=O)cc1 has a growth inhibition of 2.96%.
With C/C=C/c1ccccc1OCc1ccc(C(=O)O)o1 the growth inhibition was 6.28%.
For COc1ccc(N/C(=N\c2nc(C)cc(C)n2)NC(=O)C(C)C)cc1OC, the growth inhibition was 7.92%.
In the case of COc1cccc2c1C(=O)c1c(O)c3c(c(O)c1C2=O)C[C@@](O)(C(=O)CO)C[C@@H]3O[C@H]1C[C@H](N)[C@H](O)[C@H](C)O1, the growth inhibition is reported as 82.1% (active).
In the case of N#CC1=C2SCC(O)(c3ccccc3)N2C(=O)CC1c1ccccc1 (stereo unspecified), the growth inhibition is reported as 61.5% (active).
CCOC(=O)CSC1=C(C#N)C(=O)NC2(CCCCC2)S1 showed a growth inhibition of -4.21%.
Work on CN(C)CC(O)COc1cccc(OCC(O)CN(C)C)c1 (stereo unspecified) yielded a growth inhibition of 2.88%.
CC(C)COc1ccc(C(=O)OCCN2CCOCC2)c(O)c1 gave a growth inhibition of 12.1%.
CN1CCc2c(C#N)c(N3CCCCC3)nc(N3CCOCC3)c2C1 showed a growth inhibition of 3.07%.
With COCCNC(=O)c1c(N)n(CCC2=CCCCC2)c2nc3ccccc3nc12 the growth inhibition was 91.2% (active).
Work on CCC1CCCCN1c1nc(-c2cccc(OC)c2O)nc2ccccc12 (stereo unspecified) yielded a growth inhibition of 45%.
Compound N#Cc1c(NCCCO)nc(-c2ccccc2)c2c1CCCC2 has a growth inhibition of 32.5%.
With O=C(NCc1cccnc1)/C(=N\O)c1ccccc1 the growth inhibition was 0.76%.
With CCC(C)n1ncn(-c2ccc(N3CCN(c4ccc(OCC5COC(Cn6cncn6)(c6ccc(Cl)cc6Cl)O5)cc4)CC3)cc2)c1=O (stereo unspecified) the growth inhibition was 50.3% (active).
For COc1cc([C@@H]2c3cc4c(cc3[C@H](O)[C@H]3COC(=O)[C@H]23)OCO4)cc(OC)c1OC, the growth inhibition was 66.9% (active).
COc1ccc(C2=CC(c3cccc(OC)c3)n3nnnc3N2)cc1 (stereo unspecified) gave a growth inhibition of 27.1%.
Work on Nc1nnnn1N=C1CCCCC1 yielded a growth inhibition of -2.31%.
With CCOC(=O)c1[nH]c2ccc(F)cc2c1NC(=O)CCN1CCSCC1 the growth inhibition was 0.98%.
NC(=O)/C(=N\O)c1ccccc1 showed a growth inhibition of 2.31%.
In the case of CCOC(=O)C(C)Oc1nc(Oc2ccccc2)nc(N(C)C)n1 (stereo unspecified), the growth inhibition is reported as 6.36%.
COc1ccc(-c2oc3ncn4nc(COc5ccccc5)nc4c3c2-c2ccc(OC)cc2)cc1 showed a growth inhibition of 10.6%.
For COC(=O)c1ccccc1N1C(=O)[C@@H]2C(c3ccc(Br)cc3)=NO[C@@H]2C1=O, the growth inhibition was 3.29%.
With Cc1ccc2nc(C(F)(F)F)c(C#N)c(N)c2c1 the growth inhibition was 63.8% (active).
For CCCc1nc(N2CCCC2)c(C#N)c2c1CCCC2, the growth inhibition was 20.2%.
For CC1(C)Cc2c(C#N)c(N3CCOCC3)nc(-c3ccccc3)c2CO1, the growth inhibition was 13.6%.
Work on COc1ccccc1-c1nnc2sc(C3CCCCC3)nn12 yielded a growth inhibition of 24.4%.
In the case of O=C(c1ccco1)N1CCN(c2ncnc3c2[nH]c2ccccc23)CC1, the growth inhibition is reported as 25.7%.
